Screening results from PubChem BioAssay.
This is a sample that favours compounds with a hit; in the whole collection about 4.7% have one here.
PfHsp90 set2 – growth inhibition of yeast expressing Plasmodium Hsp90; AID 504621; inhibition, % at 9.4 µM; S. cerevisiae expressing PfHsp90, BacTiter-Glo ATP, 48 h; yeast lacking PDR1 and PDR3 efflux regulators; 310,000 tested, 0.32% active;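 active = every replicate shows inhibition above about 80%, whatever the replicate mean, limit read from the data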;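 also: 0% = DMSO neutral controls and 100% = 20 µM radicicol positive controls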
tim23-1 inh – inhibits growth of tim23-1 mutant yeast. S. cerevisiae tim23-1 growth, BacTiter-Glo luminescence, 24 h. inhibition, % at 20 µM. 330,000 tested, 1.3% active. AID 463212;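 active = growth inhibition of the mutant yeast at or above 50%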;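 also: temperature-sensitive mutant grown at 25 °C; plate controls were DMSO-treated mutant yeast for no effect and medium wells lacking yeast for full effect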
SKKanGAS inh – blocks kanamycin growth of S. pyogenes SKKanGAS strain. BacTiter-Glo, 6 h. inhibition, % at 7.5 µM. 300,000 tested, 1.3% active;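 active = mean replicate score, as percent of positive control median, at least 50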;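 also: strain carries kanamycin resistance gene driven by streptokinase promoter and grows in 40 µg/ml kanamycin; loss of luminescence reflects streptokinase promoter inhibition or plain growth inhibition; 0% = median of DMSO wells and 100% = positive control at its reference dose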
tim10-1 inh – growth inhibitors of tim10-1 mutant yeast. S. cerevisiae tim10-1 ts strain growth, BacTiter-Glo, 24 h. inhibition, % at 20 µM. 330,000 tested, 2.2% active. AID 463190;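 active = inhibition of at least 40%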;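 also: mutant grown at 25 °C; 0% = DMSO wells with yeast and 100% = wells holding no yeast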
TIM10 inh – growth inhibitors of TIM10 yeast strain; S. cerevisiae TIM10 strain growth, BacTiter-Glo luminescence, 24 h; inhibition, % at 10 µM; 330,000 tested, 1.4% active;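 active = inhibition of 40% or more at the single tested concentration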;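 also: wild-type TIM10 isogenic control strain grown at permissive 25 °C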
ATG4B inhibitor – blocks human ATG4B protease cleavage of LC3 substrate; ATG4B cleavage of LC3-PLA2, NBD-HPC fluorescence, 1 h; inhibition, % at 8.33 µM; 340,000 tested, 0.51% active; AID 504462; in the data active = inhibition above about 40%
Target sequence (Q9Y4P1 whole entry, looked up): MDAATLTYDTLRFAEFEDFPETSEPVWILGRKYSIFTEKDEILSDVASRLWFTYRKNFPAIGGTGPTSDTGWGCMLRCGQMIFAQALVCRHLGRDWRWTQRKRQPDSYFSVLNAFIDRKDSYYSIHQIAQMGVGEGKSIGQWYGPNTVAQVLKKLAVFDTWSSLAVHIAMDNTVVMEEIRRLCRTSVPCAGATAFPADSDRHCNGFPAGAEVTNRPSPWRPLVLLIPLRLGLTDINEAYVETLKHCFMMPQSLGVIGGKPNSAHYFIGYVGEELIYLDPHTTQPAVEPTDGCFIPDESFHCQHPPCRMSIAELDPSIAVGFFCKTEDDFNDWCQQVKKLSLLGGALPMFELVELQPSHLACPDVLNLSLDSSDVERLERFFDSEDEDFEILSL
TIM10 conf – confirmation of TIM10 yeast growth inhibitors. shares compounds with TIM10 inh. S. cerevisiae tim10 strain growth, BacTiter-Glo luminescence, 24 h. inhibition, % at 10 µM. 4,600 tested, 63% active. AID 463215;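 active = inhibition of yeast growth at or above a set limit in either of two replicates at 10 µM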;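 also: this counterscreen used the strain with wild-type TIM10; 0% = yeast with DMSO and 100% = medium wells lacking yeast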
* hit, by the source's call; . = no result shown.

SMILES	PfHsp90 set2	tim23-1 inh	SKKanGAS inh	tim10-1 inh	TIM10 inh	ATG4B inhibitor	TIM10 conf
CCN1CCc2c(OCC(=O)N3N=C(c4cccs4)CC3c3ccc(F)cc3)cccc2C1=O (stereo unspecified)	7.9	23.2	17.7	21.0	22.1	35.9	.
O=C(O)C1CSCN1S(=O)(=O)c1cccc2nsnc12 (stereo unspecified)	0.8	12.2	-1.6	5.2	4.1	1.8	.
Fc1ccc(C(c2nnnn2Cc2cccs2)N2CCN(C3CCCC3)CC2)cc1 (stereo unspecified)	27.1	-13.6	4.0	-0.8	-6.0	0.1	.
COc1ccc(OCC(O)CNS(=O)(=O)c2ccc(C)cc2)cc1 (stereo unspecified)	.	25.1	-2.1	13.2	22.7	-10.2	.
O=C(COc1ccc(Cl)cc1)N1CCN(c2ccc([N+](=O)[O-])c(N3CCCCC3)c2)CC1	-49.2	38.4	29.9	38.8	42.3*	-18.4	25.1
COc1ccc(/C=N/c2c(-c3ccco3)nc3ccccn23)cc1OC	12.9	27.9	4.2	14.5	10.4	-3.3	.
COC(=O)C1=C(C)NC(=O)NC1c1ccc(-c2ccccc2Cl)o1 (stereo unspecified)	-17.1	-3.0	3.0	-19.7	-7.6	-9.7	.
CCOC(=O)Cn1nc(C)c(NC(=O)COc2ccc([N+](=O)[O-])cc2)c1C	11.3	6.8	-5.9	11.0	-6.8	-14.3	.
COc1cccc(C2=CC(c3cc(OC)ccc3OC)n3nnnc3N2)c1 (stereo unspecified)	-4.5	16.6	3.8	18.7	-0.1	-5.1	.
COc1cc(NC(=O)COC(=O)/C=C/c2ccc(O)c(OC)c2)cc(OC)c1	-3.6	18.7	15.1	-0.2	-3.4	-19.2	.
COc1cccc(CN(C)C(=O)CN2C(=O)NC(c3ccccc3)(c3ccccc3)C2=O)c1OC	-21.5	6.2	.	7.0	7.9	-15.2	.
Cc1ccc(NC(=O)CN2C(=O)S/C(=C\c3cc(C)n(-c4ccc(C(=O)O)cc4)c3C)C2=O)cc1	-40.1	17.3	17.9	0.2	8.1	24.8	.
O=C(Nc1nc(-c2ccccc2)cs1)C1COc2ccccc2O1 (stereo unspecified)	12.2	43.7	7.9	23.5	41.1*	-1.2	34.9*
CCC(Cc1ccccc1)n1c(=S)[nH]c2ccccc2c1=O (stereo unspecified)	-37.3	23.8	-10.2	34.0	49.5*	1.9	38.0*
N/C(=N\OC(=O)c1cccc(Br)c1)c1ccccn1	19.9	46.8	-4.1	33.1	59.1*	-5.1	41.9*
CCOC(=O)c1c(NC(=O)CSc2nc3ccccc3s2)sc(C)c1C	-3.7	6.9	4.5	17.9	18.7	0.7	.
Cc1ccc(C)c(Nc2ncccc2C(=O)NCc2cccs2)c1	-18.9	49.4	-13.9	39.9	44.5*	6.9	44.1*
Cc1ccsc1/C=N\NC(=O)c1ccc2c(c1)OCO2	.	35.2	5.5	0.1	42.6*	0.7	27.5
CSc1ccccc1C(=O)Nc1cccc(C)c1	.	36.5	-5.2	19.9	43.7*	12.3	30.0
O=C(Nc1cc(Cl)ccc1N1CCOCC1)c1ccc(Br)o1	-39.4	10.4	2.6	17.7	14.5	-0.2	.
COC(=O)CNC(=O)CSc1nc2sc(-c3ccccc3)cc2c(=O)n1-c1ccccc1	-7.5	26.5	9.5	29.1	45.3*	-13.9	38.0*
Cc1ccc(C(=O)C=CNNC(=O)c2ccccc2)cc1	0.9	23.5	-1.2	-0.6	12.3	-2.8	.
COc1ccccc1-n1cnc2c(c1=O)c1nc3ccccc3nc1n2-c1ccc(C)cc1	-11.0	33.5	7.3	39.1	46.2*	23.3	20.8
O=C(COC(=O)CCC(=O)c1cccs1)Nc1ccccc1[N+](=O)[O-]	2.4	2.6	5.7	12.0	-4.9	-4.4	.
CC(=O)Nc1ccc(NC(=O)C(C)OC(=O)CCSc2ccccc2Cl)cc1 (stereo unspecified)	-10.3	4.4	.	12.5	96.9*	-4.8	3.6
SMILES	PfHsp90 set2	tim23-1 inh	SKKanGAS inh	tim10-1 inh	TIM10 inh	ATG4B inhibitor	TIM10 conf
COc1ccc(Cl)cc1-c1nc(N)nc(NC2CCCCC2)n1	-49.1	33.4	-10.0	34.2	17.6	3.6	.
COc1cccc(NC(=O)c2ccc(CN3CCN(c4ccccc4)CC3)cc2)c1	-26.9	26.0	-4.4	26.6	51.1*	-8.6	20.6
Cc1noc(C)c1COc1ccc(C(=O)OCc2nnc(-c3ccc(Cl)cc3)o2)cc1	-76.7	10.0	11.9	32.4	42.7*	-9.6	37.2*
O=C(CCS(=O)(=O)c1ccccc1)N(CCCN1CCOCC1)c1nc2c(F)cccc2s1	10.2	-41.1	11.5	34.5	66.1*	-0.6	69.8*
CC1CCCCN1C(=O)c1cc(-c2ccc(Cl)c(Cl)c2)on1 (stereo unspecified)	-8.7	30.3	-11.0	15.0	21.0	3.8	.
C/C=C/C(=O)OCC(=O)Nc1cc(OC)c([N+](=O)[O-])cc1C	.	4.1	15.8	15.4	12.1	-4.1	.
COCCN(C(=O)CSc1nc2ccc(C)cc2[nH]1)c1c(N)n(Cc2ccccc2)c(=O)[nH]c1=O	-48.5	8.1	-4.1	1.2	2.6	-6.0	.
CCNC(=O)c1ccc(C2SCC(=O)N2Cc2ccco2)cc1 (stereo unspecified)	8.9	12.8	6.3	3.4	-0.3	1.5	.
COC(CNS(=O)(=O)c1ccc(S(=O)(=O)N2CCCC2)cc1)OC	0.4	3.8	-2.6	-5.3	0.2	11.3	.
O=C(Nc1cccc(F)c1)c1ccc2c(c1)OCO2	4.5	42.4	2.3	18.8	49.6*	-0.1	6.2
Cc1ccc2[nH]c(C(=O)N/N=C/c3ccccc3C(=O)O)c(-c3ccccc3)c2c1	-18.4	19.1	0.4	22.2	-3.7	-1.8	.
O=c1oc(Nc2cccc(F)c2)nc2ccccc12	33.2	26.0	11.6	15.5	20.7	-2.9	.
O=C(CCCc1nc2ccccc2s1)Nc1ccccc1	.	9.8	1.4	9.3	-1.4	1.8	.
O=C(Nc1cccc(C2OCCCO2)c1)c1cccs1	13.9	27.5	1.3	37.9	43.9*	-3.9	-5.3
COC(=O)C1=C(C)N(c2ccc(C)c(C)c2)/C(=C/c2cccs2)C1=O	-3.9	39.9	4.2	23.0	50.2*	1.0	46.6*
O=C(CSc1nnc(C2CC2)n1C1CC1)Nc1cccc(Br)c1	-54.5	8.2	.	-0.4	3.5	-8.6	.
CC(C)(C)C(=O)N1CCN(CCN2C(=O)c3cccc4cccc(c34)C2=O)CC1	-1.4	4.3	-0.4	13.4	10.7	-0.8	.
O=C(Nc1cccc(O)c1)c1ccc(C(F)(F)F)cc1	-40.8	0.4	4.9	-3.5	-0.8	-1.5	.
O=C(Nc1ccc2oc(-c3ccncc3)nc2c1)c1cccs1	30.3	39.6	-7.0	-6.2	52.7*	-12.7	51.3*
O=C(NC(=S)Nc1ccc(Cc2ccncc2)cc1)c1ccccc1	-73.9	30.1	27.6	29.3	50.6*	29.9	-28.8
Cc1cc2nc(/C=C/c3cccnc3)[nH]c2cc1C	5.8	37.5	-3.5	-3.8	51.2*	0.8	68.7*
COC(=O)c1nnn(-c2nc(N(C)C)nc(N(C)C)n2)c1C	.	29.2	9.9	32.9	12.6	-2.7	.
O=C(Nc1ccc2oc(-c3ccncc3)nc2c1)c1ccccc1	-2.3	9.4	-3.7	1.4	44.5*	-15.9	-2.6
